Assay results reported in the supplement of paper PMC11417369.
± gives the standard deviation of the averaged measurements. In all, about 25,000 sequences were measured (“ln(normalized median fluorescence intensity)”: median about 10, highest 2% from about 12 on). This excerpt belongs to a sample that is enriched for the highest values.

system: PfAP2-G AP2 domain (GST-tagged); assay: gcPBM binding intensity (ln(normalized median fluorescence intensity)); higher = stronger DNA binding
Summary of the method: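 For binding intensity, the highest Masliner-normalised natural-log median intensity across replicate spots of either probe orientation was taken. Protein bound to the array was stained with Alexa488 anti-GST antibody and scanned at 488 nm. The protein, GST-tagged P. falciparum DNA-binding domains from E. coli at about 25 μg on average, had been applied for 1 h to an Agilent 4 × 180k array of primer-extended double-stranded 36-bp intergenic genomic probes and negative controls.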

Row | Sequence | gcPBM binding intensity (ln)
1 | ATTTTTTTACAAAAATGTACACATGAAATATGTAAT [XGTACX_site1372] | 11.3 ± 0.69
2 | TCTTAAAATCGGAAATGAAATAAAGTTTACAATATG [TGCATGCA_negctrl_site553] | 9.87 ± 0.071
3 | TATTCCCCCCAACACACACACACACCGACATACCAC [CACACA_site8723] | 11.8 ± 1.1
4 | TAAAAATGTGGACACACACACATATTTATATTTAAT [CACACA_site6827] | 11.4 ± 0.72
5 | TAGTATTGTAAAAAAAAAAAAGAAAAAAAAAAAAAA [CACACA_negctrl_site977] | 9.68 ± 0.15
6 | TAATTATTTCGTATATTTGAATGGTACATGCTTATA [CACACA_negctrl_site1178] | 10.7 ± 0.6
7 | ATATTAATATACATATGTACATATATATATATATAT [XGTACX_site7425] | 11.2 ± 0.62
8 | ATGAAAATTATAAAGTGTACATATAGAAACATTTAC [XGTACX_site8047] | 11.4 ± 0.99
9 | ACAAAATGTAGAAAATGTACAAAATTAACAAAAGAA [XGTACX_site5019] | 10.7 ± 0.3
10 | ACAGACGTTCAAAGGTGTACGCAAAATGAATAATAT [XGTACX_site7565] | 11.6 ± 1
11 | AATTATTTTAGAAACACACAAATTAGAAAAAACATA [CACACA_site7673] | 10.2 ± 0.24
12 | GCAAATGTGAAAACGTGTACACATTTTATTTAATTT [XGTACX_site8000] | 11.7 ± 1
13 | TAACATAAATTTAGGAGTACACTTTTTATACATACA [XGTACX_site4066] | 11.7 ± 1
14 | TATATATCCATGTGTACACACAAAAAAAAATAAAGT [CACACA_site7107] | 11.7 ± 0.93
15 | GTATTATCTGCTTTTTGTACACATATATTTAAAAAA [XGTACX_site7603] | 11.4 ± 0.95
16 | GGATAAGAAAAGAAGTGTACATATATATATATATAT [XGTACX_site8290] | 11.2 ± 0.68
17 | TATTTTTTTTTTTTTTTTTTTACCTTTCCACTCAAA [CACACA_negctrl_site1454] | 9.84 ± 0.34
18 | AATAAAAGTTCACCTGTACACACATATATATATGTA [CACACA_site8500] | 11.3 ± 0.76
19 | TAAAATATATTTTTCTGTACACAAAAATATATTAAA [XGTACX_site2813] | 11.5 ± 0.96
20 | AACCATAAAAAGTGTACACATATAAAAAATATGGAA [CACACA_site4199] | 11.7 ± 1.1

Row | Sequence | gcPBM binding intensity (ln)
21 | TAGATATATAATTTGCGTACACAAATAATATATTTT [XGTACX_site6397] | 11.4 ± 0.97
22 | AATAACAATTATAAAAGTACAGATTTTTATTTCTAA [XGTACX_site5746] | 11.1 ± 0.79
23 | TCTTGAAAAAGAATCAATCGGTCGACAAAAAAAAAA [CACACA_negctrl_site1099] | 10.4 ± 0.24
24 | AAACCGAATTTACATGAATGTAAATTATGTTGTTTT [CACACA_negctrl_site1834] | 9.53 ± 0.13
25 | GTCGCCAAAAGGTGTACACATAATGCATTATCATAA [CACACA_site6112] | 11.7 ± 0.88
26 | ATCATGAAATATATTTGTACACATAATAATATAATA [XGTACX_site8798] | 11.4 ± 0.89
27 | TATAGGTAAATGGACACACACATATTTATATTTATA [CACACA_site7683] | 10.9 ± 0.58
28 | ACGTATGTATATTACACACATACATATTATTCACTA [CACACA_site204] | 10.1 ± 0.16
29 | TAATAATATATTTGTAGTACACAATTTTTTATAACT [XGTACX_site3951] | 11.6 ± 0.89
30 | TAATAAAACATATATACACACATTAGATATACATAT [CACACA_site6897] | 9.92 ± 0.057
31 | AAAAGTATAATAAATTGTACTAACAAATATTTATGT [XGTACX_site7721] | 10.9 ± 0.56
32 | ATGTATATTTTTAAAAGTACAGAATTTTCATATGAA [XGTACX_site5754] | 11.3 ± 0.93
33 | TTTGTTTTATGTGGTTGTACACAAATACAATTTAAA [XGTACX_site5156] | 11.6 ± 1.1
34 | AAAAATATATAATAAAGTACACATAAATGAATAAAT [XGTACX_site329] | 11.5 ± 0.81
35 | TACACAAACAGACACACACACACACGCGCACAAAAA [CACACA_site7192] | 10.6 ± 0.38
36 | TGCTCTAATTTATATACACACAAATATGTACACATA [CACACA_site7845] | 11.7 ± 1.2
37 | AATATATAAACACGTACACACACATATATGTATATA [CACACA_site9168] | 11.6 ± 1
38 | ATATAATATTTATATGTACACACCTTAATCCTTAAA [CACACA_site3555] | 11.3 ± 0.81
39 | TAAATTAATAAAAAGTGTACATAATATACATATATA [XGTACX_site8604] | 11.3 ± 0.66
40 | TATATAATATATTTATGTACGTATTTAAAAATTTAT [XGTACX_site160] | 11.6 ± 0.98

Row | Sequence | gcPBM binding intensity (ln)
41 | AGATAAAAAAAGTACACACACACATATATTTATATA [CACACA_site7437] | 11.8 ± 1.2
42 | TATAAAATTATGTGTACACAAATATAACTTTTCTTT [CACACA_site5554] | 11.7 ± 0.95
43 | AATACTAAAAAGTGTACACATACATAAAAAATTGCA [CACACA_site5620] | 11.6 ± 0.87
44 | AAAAAAAAAAAAAAAACACACAATAAAGTAAAATTT [CACACA_site135] | 10.15 ± 0.049
45 | TAGTATTAAAATATTTGTACTTATATGTATTATATA [XGTACX_site538] | 11 ± 0.69
46 | TCACATATATATTAATGTACATATATTTTTTATGTA [XGTACX_site5125] | 11.2 ± 0.54
47 | ATATATACTATAATAGTGCATTAAAAAAGTAAAAAT | 10.2 ± 0.25
48 | GATCATTTAAAATAAGTAATATTTTTTTTACTTTTG [TGCATGCA_negctrl_site602] | 9.62 ± 0.26
49 | CATAAAATTGTATTTTGTACACATTTTGTATACATT [XGTACX_site5705] | 11.4 ± 0.82
50 | TTATACATAAATTTTGTACACACAAAAAAAAAAAAG [CACACA_site8374] | 11.2 ± 0.87
51 | TATAAAATATAAATTTGTACATATAAAATATTTTAT [XGTACX_site7462] | 10.8 ± 0.53
52 | TGCATGCATTATCATAGTACATATAATGTTGTATAA [XGTACX_site2775] | 10.7 ± 0.45
53 | ATATTTTTGTTCAGGAGTACAGTTCAAGATGAAAAT [XGTACX_site4178] | 11.6 ± 0.99
54 | AAAAAAAAAAAATGTGCACACGCGTACACCCAAAAA [CACACA_site8614] | 11.7 ± 0.77
55 | ATATATATATAGTGTTGTACATTTAAAAATAATATA [XGTACX_site2627] | 11.2 ± 0.78
56 | AAATGAAATAAATGTAGTACACATATACAATATATA [XGTACX_site6951] | 11.7 ± 1.1
57 | TCATATAAATACACGTGTACATATATATATTACAGT [XGTACX_site1954] | 11.5 ± 0.81
58 | ATATGTATATATAAAAGTACGCGTAAAAAAAAAAAA [XGTACX_site5377] | 11.7 ± 1.3
59 | TTAATTTTATTTTTTTGTACACATAAATATTATAAA [XGTACX_site4680] | 11.4 ± 0.91
